Bioassay records: PubChem, The Scripps Research Institute Molecular Screening Center
Hits are enriched below; roughly 1.1% of the tested compounds scored in any of these assays.
GalR3 antagonist – blocks the human galanin receptor 3; HEK293 GalR3-CNG cAMP membrane potential fluorescence; galR3 body fused to GalR1 C-terminus; inhibition, % at 3 µM; hit rate 0.44% among 360,000; AID 651719;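 active = inhibition above the screen-wide average plus 3 SD, cut at about 13% in these data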;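 note: forskolin and galanin both at EC90 stimulate the cells; cAMP rise reported by CNG channel membrane potential dye signal; 0% = forskolin plus galanin with DMSO and 100% = forskolin alone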
SRC1 inh – inhibits human SRC1 coactivator | HEK293 GAL4-SRC1 luciferase reporter, luminescence | inhibition, % at 3.6 µM | hit rate 0.12% among 360,000;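 active = inhibition above the campaign mean plus 3 SD, with each screening campaign given its own cutoff, cut at about 60% in these data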;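 note: 0% = DMSO treated cells and 100% = gossypol at 36 µM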
COUP-TFII inh – blocks human COUP-TFII nuclear receptor | HEK293T NGFI-A luciferase reporter, luminescence | inhibition, % at 8.6 µM | hit rate 0.7% among 370,000;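 active = inhibition above a per-plate cutoff, mean inhibition of test wells between control levels plus 3 SD, cut at about 38% in these data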;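 note: cells cotransfected with COUP-TFII expression vector driving the NGFI-A reporter; 0% = median of COUP-TF2 test wells and 100% = reporter-only cells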
LRH-1 inv ag – NR5A2 inverse agonism in reporter assay; AID 602396; HEK293T StAR-luciferase reporter, LRH-1 transfected, 24 h; O00482; inhibition, % at 3.6 µM; hit rate 0.13% among 360,000;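 active = inhibition above the mean inhibition of all tested compounds plus 3 SD, cut at about 73% in these data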;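 note: 0% = DMSO wells and 100% = reporter-only cells lacking LRH-1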
NCOA2 inhibitor – inhibits human steroid receptor coactivator 2; HEK293 GAL4-SRC2 luciferase reporter, luminescence; hit rate 0.17% among 370,000; Q15596; inhibition, % at 9 µM; AID 651957;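 active = inhibition above the mean inhibition of all tested compounds plus 3 SD, set per campaign, cut at about 52% in these data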;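 note: 0% = DMSO treated cells and 100% = cells given Gossypol at 36 µM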
NCOA3 inh – inhibitors of human steroid receptor coactivator 3 (SRC3); Q9Y6Q9; HEK293 GAL4-SRC3 luciferase reporter, luminescence; inhibition, % at 3.6 µM; hit rate 0.17% among 360,000; AID 588352;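 active = inhibition above a per-campaign cutoff, the mean of all compounds plus 3 SD, cut at about 60% in these data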;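 note: 0% = DMSO-treated cells and 100% = gossypol-treated cells at 36 µM; higher means less SRC3-driven luciferase light from the GAL4 reporter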
VP16 Luc counter – inhibits VP16 reporter, flagging COUP-TFII antagonist hits | AID 687007 | hit rate 25% among 2,500 | HEK293 Gal4-VP16 luciferase reporter, luminescence | shares compounds with COUP-TFII inh | inhibition, % at 8.5 µM; in the data active = inhibition above about 13%
COUP-TFII conf – confirmation of human COUP-TFII (NR2F2) inhibitors; AID 687008; inhibition, % at 8.5 µM; HEK293 NGFI-A luciferase reporter, luminescence; shares compounds with COUP-TFII inh; hit rate 45% among 2,500;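 active = mean inhibition over three repeats above a set limit taken from the earlier primary screen, cut at about 38% in these data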;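 note: 100% = cells given the luciferase reporter alone without the COUP-TF2 vector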
Numbers without * were called inactive; i = inactive; · = no result shown; ! = a repeat was not active.

SMILES | GalR3 antagonist | SRC1 inh | COUP-TFII inh | LRH-1 inv ag | NCOA2 inhibitor | NCOA3 inh | VP16 Luc counter | COUP-TFII conf
COc1ccc(-c2c(-c3ccc(O)cc3O)n[nH]c2C(F)(F)F)cc1 | -5.3 | 14.7 | 16.5 | 18.8 | -3.6 | -12.6 | · | ·
CCCCC(=O)NNC(=S)NC(=O)c1ccc(C)cc1 | 0.0 | -13.5 | -18.6 | -18.1 | -10.1 | 4.1 | · | ·
COc1ccc(C2CCCCCN2C(=O)C2CCN(S(=O)(=O)c3cccc(C(C)=O)c3)CC2)cc1 (stereo not drawn) | 1.5 | 0.2 | -2.7 | 10.7 | -23.3 | 10.2 | · | ·
Cc1ccc(C(=O)N/N=C/c2ccc([N+](=O)[O-])s2)cc1 | -0.5 | 48.0 | 53.5* | 47.5 | 82.8* | 56.1 | 84.5* | 92.6*
O=C(Cc1ccccc1)Nc1scc(-c2ccccc2)c1C(=O)N1CCOCC1 | · | 1.9 | · | -8.8 | · | 23.1 | · | ·
CC(=O)N1CCCc2cc(S(=O)(=O)N3CCCC(C(=O)N4CCN(c5ccccc5)CC4)C3)ccc21 (stereo not drawn) | -9.3 | -2.9 | 41.1* | 20.4 | 12.9 | 15.4 | 10.0 | 29.4
COc1ccc(Cn2c(=O)[nH]c3cc(C(=O)N4CCN(c5ccccc5OC)CC4)ccc3c2=O)cc1 | · | 22.9 | · | 13.7 | · | 11.8 | · | ·
CC(=O)CSc1nc(N)c(C#N)c(-c2cccs2)c1C#N | -1.4 | 22.5 | 8.7 | 45.5 | 42.1 | 23.9 | · | ·
CC(C)(C)C(=O)Nc1ccc(-c2cc3cc(Cl)ccc3o2)cc1 | -1.5 | 17.6 | 53.3* | 17.5 | 44.9 | 43.8 | -153.5 | -21.6
O=C(C[n+]1ccccc1)NNc1ccccc1 | -2.1 | 14.2 | -11.2 | -4.8 | -6.2 | 40.8 | · | ·
COCc1cc(N2CCN(C(=O)OC(C)(C)C)C[C@@H]2C)ccc1N1CCN(Cc2ccccc2)[C@@H](C)C1 | -6.9 | · | 37.5* | · | -2.9 | · | 5.0 | 16.4
O=C(COC(=O)c1cc(NS(=O)(=O)c2cccs2)ccc1O)Nc1ccc(F)c(F)c1F | -1.6 | -0.3 | 9.1 | 28.1 | -6.5 | 5.7 | · | ·
O=C1/C(=C\c2ccc(Cl)c(Cl)c2)CN(C(=O)CCN2CCOCC2)C/C1=C/c1ccc(Cl)c(Cl)c1 | -2.8 | i | 85.1* | 60.7 | 30.2 | -241.1 | 91.9* | 106.3*
CCOC(=O)c1c(-c2ccc(N(C)C)cc2)oc2c1C(OC)CC2 (stereo not drawn) | -3.5 | · | -10.3 | -1.0 | -27.5 | · | · | ·
COc1ccccc1N1CCN(C(=O)COc2cc(C)cc(C)c2)CC1 | 1.9 | 14.9 | -12.7 | -0.6 | 6.0 | -0.9 | · | ·
CCOC(=O)CC(N)c1ccc2c(c1)OCO2 (stereo not drawn) | -10.4 | · | 3.2 | · | 8.9 | · | · | ·
COc1ccc(S(=O)(=O)Nc2cc(Sc3ncn[nH]3)c(O)c3ccccc23)cc1 | -10.4 | · | 67.2* | · | 61.1* | · | 12.9* | 20.5
COc1ccc(C)cc1NS(=O)(=O)c1ccc2c(c1)N(C(C)=O)CCO2 | -9.5 | 3.6 | 0.4 | -5.8 | 5.0 | 0.3 | · | ·
c1ccc(CN2CCC(Nc3nc(-c4ccccc4)nc4ccccc34)CC2)cc1 | -5.1 | 5.1 | -13.2 | -7.5 | 15.8 | 3.4 | · | ·
CCCCOc1ncnc2c1[nH]c1ccccc12 | -6.4 | -5.5 | 49.3* | 12.0 | -8.4 | 10.0 | -60.0 | 33.0
CN(c1ccc(C(=O)N2CCN(Cc3ccc4c(c3)OCO4)CC2)cc1)S(=O)(=O)c1ccccc1 | -7.1 | 28.2 | 47.6* | 36.8 | 36.1 | 25.5 | 8.5 | 34.8
N/C(=N\OC(=O)CCC1CCCC1)c1ccc(Cl)cc1 | 4.9 | 12.8 | 0.6 | 14.3 | -10.9 | -20.6 | · | ·
CCCCNC(=O)OCCCN1CCC2(CCC(c3ccccc3)CC2)C1=O (stereo not drawn) | · | · | 9.4 | · | 3.6 | · | · | ·
O=C(CS(=O)(=O)c1ccc(Cl)cc1)Nc1nccs1 | -6.9 | -0.6 | -1.8 | -0.4 | 5.4 | -2.5 | · | ·
CCc1ccc(NC(=O)C2CCN(S(=O)(=O)c3ccc4c(c3)NC(=O)C(C)S4)CC2)cc1 (stereo not drawn) | -9.5 | 1.2 | 58.3* | -8.1 | 17.2 | 3.4 | 7.9 | 39.5*
SMILES | GalR3 antagonist | SRC1 inh | COUP-TFII inh | LRH-1 inv ag | NCOA2 inhibitor | NCOA3 inh | VP16 Luc counter | COUP-TFII conf
Cc1ccccc1SCC(=O)Nc1cccc(C#N)c1 | -0.8 | -26.2 | -1.9 | -8.2 | -14.4 | 2.1 | · | ·
CCn1c(Cl)c(C=O)s/c1=N\S(=O)(=O)c1ccccc1 | -0.1 | -154.7 | 51.3* | 32.5 | 40.0 | 18.4 | 47.6* | 36.0
CC1CN(/C=C/C=O)C(C)CC1OC(=O)c1ccccc1 (stereo not drawn) | -11.7 | -2.8 | 15.9 | -10.4 | 3.5 | -1.7 | · | ·
Cc1ccc(C(=O)N2c3ccccc3N(Cc3ccccc3)C(=O)C2(C)C)cc1 | -1.1 | 3.5 | 51.1* | 11.3 | 20.3 | 3.3 | -1.2 | 46.6*
Cc1ccc2c(c1)c1c(n2CC2COC(C)(C)O2)C(=O)CCC1 (stereo not drawn) | -2.9 | 13.1 | -6.8 | 9.6 | -7.5 | 6.2 | · | ·
CC1CCc2nc(NC(=O)C3COc4ccccc4O3)sc2C1 (stereo not drawn) | · | 52.6 | 63.6* | 28.9 | 40.7 | 33.8 | 18.2* | 56.7*
CN(Cc1ccccc1)C(=O)c1ccc(NC(=O)Cc2ccc(NC(=O)C3CCCN(C(=O)CCc4ccccc4)C3)cc2)cc1 (stereo not drawn) | -7.6 | 25.4 | 75.3* | 42.2 | 8.1 | 23.2 | 7.5 | 69.7*
Cc1cc(C(=O)CSc2ccc(F)cc2)cc(C)c1OC(=S)N(C)C | -1.2 | 62.6* | 72.9* | 54.9 | 51.5 | 50.8 | 57.5* | 85.4*
Oc1cccnc1Sc1cccc(C(F)(F)F)c1 | -5.6 | 2.7 | 1.5 | 8.7 | 0.3 | 16.5 | · | ·
O=C(CCN1C(=O)c2ccccc2S1(=O)=O)Nc1ccc2c(c1)OCCO2 | -1.7 | 5.1 | 12.1 | -12.1 | -23.1 | 17.1 | · | ·
O=C1/C(=C\c2ccccc2)CN(C(=O)CCN2CCCCC2)C/C1=C/c1ccccc1 | -4.3 | -8.1 | 63.0* | 74.1* | 40.4 | 1.7 | 64.0* | 63.1*
Cc1cn(C2CC(O)C(O)C(CO)O2)c(=O)[nH]c1=O (stereo not drawn) | -5.9 | 3.8 | 3.6 | -4.7 | -14.2 | -16.5 | · | ·
Cc1cn([C@H]2C=C[C@@H](CO)O2)c(=O)[nH]c1=O | -3.9 | -7.7 | 60.7*! | -1.5 | -14.8 | -6.4 | -0.6 | -13.3
